Among all 58,000 compounds or so, about 3,400 (5.9%) were called active. What follows is part of a selection rich in actives, with near analogues and random picks from the rest. Unmarked numbers belong to inactive results.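 Rule for the calls: active = luminescence count or its row- and column-corrected plate score outside the 99.7% band of the plate's sample wells, on either side; inactive = the rest.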

The assay deals with D(1A) dopamine receptor (Homo sapiens) (UniProt P21728). Put plainly: D1 CRE-luciferase signal change, two-sided – cell-based, HEK293 D1, dopamine EC30, D1 allosteric modulator project, primary screen (AID 641). The following applies: dopamine EC30 potentiation, at 10 µM, actives deviate in either direction.
Chain of D(1A) dopamine receptor (Homo sapiens) (P21728 whole entry, looked up): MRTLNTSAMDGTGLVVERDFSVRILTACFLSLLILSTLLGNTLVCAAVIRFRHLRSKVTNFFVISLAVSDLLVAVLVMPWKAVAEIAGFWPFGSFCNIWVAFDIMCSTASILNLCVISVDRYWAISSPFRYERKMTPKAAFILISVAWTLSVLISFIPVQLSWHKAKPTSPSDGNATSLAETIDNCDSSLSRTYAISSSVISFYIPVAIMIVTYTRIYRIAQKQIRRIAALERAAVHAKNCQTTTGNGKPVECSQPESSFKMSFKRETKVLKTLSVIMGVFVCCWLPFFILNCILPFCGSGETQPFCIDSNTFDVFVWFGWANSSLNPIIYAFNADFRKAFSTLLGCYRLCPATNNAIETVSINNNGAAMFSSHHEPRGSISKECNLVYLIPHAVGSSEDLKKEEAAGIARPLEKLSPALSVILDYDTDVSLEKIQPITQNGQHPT
Turning to `CN1C(=O)c2ccc(NC(=O)c3c(F)c(F)c(F)c(F)c3F)cc2C1=O`, the B-score is 0.371. Consider `COc1ccc(CCN2CNc3c(c(=O)n(C)c(=O)n3C)C2)cc1OC`, for which the B-score was -0.27. For `Cc1cccc(-n2ncc3c(N4CCc5ccccc54)ncnc32)c1` the value was -0.748; for `O=C(C1CCC1)N1CCc2cc(S(=O)(=O)NCc3cccnc3)ccc21`, 4.59 (active). For `CCOc1ccc2[nH]c(=O)c(CN(Cc3nnnn3Cc3ccccc3)CC3CCCO3)cc2c1` (centres undefined) the value was -0.307; for `CCOC(=O)c1cnc2sccn2c1=O`, -0.341; for `O=C(Nc1cccnc1)c1noc2c1CCCCC2`, -2.9 (active). Regarding `Cc1cccn2c(=O)c3cc(C(=O)NCc4ccccn4)n(C)c3nc12`, the B-score was 0.762.

As for `COc1cc(N=Cc2c(O)[nH]c3ccccc23)cc(OC)c1OC`, the B-score was -1.15.

With `CCCCn1c(SCC(=O)NCCc2ccc(OC)c(OC)c2)nc2c1c(=O)n(C)c(=O)n2C`, the B-score was 0.0783. Turning to `O=C(CN1CCOCC1)Nc1c2c(nc3c1CCC3)CCC2`, the B-score was 2.06. To `COc1ccc(-c2nc(CS(=O)CC(=O)NCc3ccccn3)c(C)o2)cc1` (centres undefined) belongs -1.3. For `CCOC(=O)C1=C(O)CSC1=Nc1cccc(Cl)c1` the value was 7.94 (active). For `CC1CCN(Cc2nc3c(c(=O)n(C)c(=O)n3C)n2CCc2ccccc2)CC1` the value was 0.377. As to `COCCN(CC(=O)Nc1ccccc1C)S(=O)(=O)c1ccc(S(=O)(=O)N2CCCC2)cc1`, the B-score is 0.0335. To `Cc1ccc(C(=O)Nc2nnc(-c3ccncc3)s2)o1` belongs -0.406; to `O=C(CSc1nc(-c2ccco2)cc(C(F)(F)F)n1)NCc1cccs1`, 0.0388; to `Cc1ccc(C2CC(c3cccc(C)c3)n3nc(N)nc3N2)cc1` (centres undefined), 6.52 (active). For `C=CCSc1nc2ccccc2[nH]1` the value was -0.468; for `COC(=O)c1ccc(NC(=O)CN(c2ccc(C)cc2)S(=O)(=O)c2c(C)n[nH]c2C)cc1`, -1.32.

For the compound `O=C(NCc1ccccn1)c1cc2ccccc2oc1=O`, the B-score was 0.0147. Take `N#Cc1c(/N=C/N2CCCC2)oc(-c2ccccc2)c1-c1ccccc1`: the B-score was 0.952.

`O=C(Cn1cnc2c(cnn2-c2ccc(F)cc2)c1=O)NCCc1ccccc1`: the B-score was -0.343. To `CCCSc1nc2c(c(=O)[nH]c(=O)n2C)n1CCc1ccccc1` belongs 18 (active); to `CCOC(=O)c1sc(NC(=O)CSc2ncccn2)c(C#N)c1C`, 1.81. To `CC(C[N+](C)(C)C)OC(N)=O` (centres undefined) belongs 0.394; to `CN(CCc1ccccn1)S(=O)(=O)c1ccc2c3c(cccc13)C(=O)N2`, 0.281. To `Cc1cc(C)nc(SCc2ccccc2C#N)n1` belongs 1.42; to `COc1ccccc1N1CC(O)=C(c2nc3ccccc3s2)C1=N`, -0.346; to `Cc1cc(=O)oc(C)c1C(=O)Nc1cnc2ccccc2c1`, -0.206.

As for `CCN(CC)C(=O)CSc1nnc(-c2cccc(OC)c2)o1`, the B-score is -0.393.

With `Cc1ccnc(N2CCCC(C(=O)Nc3cc(F)ccc3C)C2)n1` (centres undefined), the B-score was -0.197. For the compound `Cn1c(-c2ccco2)nc2cc3ccccc3cc21`, the B-score was -4.84 (active). As for `O=C(C1CC1)N1CCN=C1SCc1ccc(Cl)cc1`, the B-score is 0.0469. `NC(=O)c1ccccc1NC(=O)c1ccccc1F`: the B-score is -0.754. For `CCN(Cc1nc2ccccc2c(=O)[nH]1)Cc1cc(=O)oc2cc(C)c(C)cc12` the value was -2.91 (active); for `CC(=O)NC(C)c1nc2ccccc2n1Cc1ccccc1F` (centres undefined), 0.517. For `O=C(CN1CCN(c2nc(-c3ccccc3)cs2)CC1)NCc1ccc2c(c1)OCO2` the value was -0.0459.

With `O=C1c2cccc3cccc(c23)N1CN1CCN(c2ccccn2)CC1`, the B-score was -2.84. Turning to `CCCc1nc(-c2ccccc2O)n(-c2ccccc2)n1`, the B-score was 8.71 (active). For `COc1ccc(N2CCN(C(c3cc4ccc(C)cc4[nH]c3=O)c3nnnn3C3CCCC3)CC2)cc1` (centres undefined) the value was 0.0349. To `CN(CC(=O)NC1CCCCC1)S(=O)(=O)c1cccc2cccnc12` belongs -1.04; to `CC1OC2C(OC1C)N(S(C)(=O)=O)CCN2S(C)(=O)=O` (centres undefined), -0.145.

For `O=C(O)CSCc1nc2ccccc2s1`, the B-score was -0.539. On to `CCOc1ccc2c(c1)cc(CN(C(=O)CC)C1CCCCC1)c1nnnn12`, for which the B-score is 12.6 (active).

In the case of `CN(CCCC(=O)Nc1nccs1)S(=O)(=O)c1ccc(Cl)cc1`, the B-score was 0.49. As for `O=C(OCc1ccccc1F)c1ccc2c(c1)OCCO2`, the B-score was 0.452. For `CN(C)Cc1c(C#N)c2ccccc2n1C` the value was -1.12; for `O=C(CSc1nnnn1C1CCCC1)Nc1ccc2c(c1)OCCO2`, -0.309; for `Cc1cccc2cc(C#N)c(N3CCCC3)nc12`, -0.4. For the compound `CN(c1nc2ccccc2n2c(-c3ccco3)nnc12)S(=O)(=O)c1ccccc1`, the B-score is 1.04. To `CCOC(=O)c1c(C2CC2)csc1NC(=O)CSCc1c(C)noc1C` belongs -3.6 (active); to `Cc1nc(N2CCN(c3ncccn3)CC2)c2oc3ccccc3c2n1`, 3.11; to `CCOC(=O)c1ccc(Nc2cc(C)nc3nc(C)nn23)cc1`, 0.18. To `CCN(CC)C(=O)C1CCC(C)(C(=O)O)C1(C)C` (centres undefined) belongs -0.39; to `O=C(CCN1C(=O)COc2ccccc21)NCCCN1CCN(c2ccc(F)cc2)CC1`, -2.68 (active). To `O=S(N1CCCCCC1)C12CC3CC(CC(C3)C1)C2` (centres undefined) belongs -1.48; to `CCOc1ccc(C(=O)N(Cc2ccc(N(C)C)cc2)C2CCS(=O)(=O)C2)cc1` (centres undefined), 0.116.

On to `Cc1cc(C)nc(-n2nc(C)cc2NC(=O)c2ccc(Br)o2)n1`, for which the B-score was 6.02 (active). To `CCOc1ccc2nc(NCCNS(=O)(=O)c3ccccc3)c(C#N)cc2c1` belongs 0.768.

Take `c1csc(-c2cn3c(n2)SCC3)c1`: the B-score was -0.433.

As to `COc1ccc(S(=O)(=O)N2CCCCC2)cc1Br`, the B-score was -1.56. For `C=CCOC(=O)C1=C(C)OC(N)=C(C#N)C1c1ccc(F)cc1` (centres undefined), the B-score is 0.241. For `Cc1cc(N2CCN(Cc3ccc4c(c3)OCO4)CC2)n2ncnc2n1` the value was 0.443.
